# Key:
# Details in all cases: concentration: 1 μM, replicates: in singlicate; n = 1
# AAK1 = tested on: AAK1
# ABL1-nonphosphorylated = tested on: ABL1-nonphosphorylated
# ABL1-phosphorylated = tested on: ABL1-phosphorylated
# ABL2 = tested on: ABL2
# ACVR1B = tested on: ACVR1B
# ACVR1 = tested on: ACVR1
# ACVR2A = tested on: ACVR2A
# ACVR2B = tested on: ACVR2B
# ACVRL1 = tested on: ACVRL1
# ADCK3 = tested on: T1, ADCK3
# T1 construct: gene CABC1
# 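Further: KINOMEscan kinase panel screen.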
SMILES,%Inh (AAK1) [%],%Inh (ABL1-nonphosphorylated) [%],%Inh (ABL1-phosphorylated) [%],%Inh (ABL2) [%],%Inh (ACVR1B) [%],%Inh (ACVR1) [%],%Inh (ACVR2A) [%],%Inh (ACVR2B) [%],%Inh (ACVRL1) [%],%Inh (ADCK3) [%]
C[C@@H]1CC[C@@H](C(=O)Nc2ccccc2)CN1c1cc(-c2ccc3c(N)n[nH]c3c2)nc(N)n1 [GSK2286062],18,0,0,2,0,0,0,0,0,29
Cc1ccc(C(=O)N2CC[C@@H](O)C2)cc1-n1c(C)cc(OCc2ccc(F)cc2F)c(Br)c1=O,0,92.1,90.5,72,12,0,31,0,0,0
O=C(Nc1ccccc1F)NC1CCN(c2ccnc(Nc3ccc(F)cc3)n2)CC1 [GSK1379800],17,0,0,12,0,6,0,0,0,1
COC(=O)Nc1nc2ccc(Oc3ccc(NC(=O)Nc4cc(C(F)(F)F)ccc4F)cc3)cc2n1C.Cl [GW692089],0,98.4,49,84,0,0,0,0,0,0
Cc1ccc(C)c(NC(=O)NC2CCN(c3ccnc(Nc4ccc(F)cc4)n3)C2)c1 (stereo not shown) [GSK1379720],6,0,0,7,0,14,0,0,0,0
CC(=O)Nc1nc2cnc(Nc3cc(NC(=O)c4cccc(C5(C#N)CC5)c4Cl)ccc3C)nc2s1,23,99,59,70,0,0,0,0,0,0
Cc1cccc(NC(=O)Nc2ccc(Oc3ncnc4ccn(C)c34)cc2)c1,0,33,23,0,0,4,2,0,0,0
Clc1ccc(-c2nn3ncccc3c2-c2ccnc(Nc3ccc4c(c3)OCCO4)n2)cc1 [GW829116],0,61,7,0,28,0,14,54,4,16
CN(c1ccc(NC(=O)Nc2cc(C(F)(F)F)ccc2F)cc1)c1ccnc(Nc2ccc(S(N)(=O)=O)cc2)n1 [GW809893],9,98.1,75,98.5,1,0,0,14,4,0
Cc1occc1-c1ncc(OC[C@@H](N)Cc2c[nH]c3ccccc23)cc1-c1ccc2[nH]nc(C)c2c1.O=C(O)C(F)(F)F [GSK682037],61,13,33,47,8,0,0,0,0,25
COc1cccc(C(=O)Nc2cccc(Oc3ccc4nc(NC(=O)C5CC5)cn4n3)c2)c1,27,100,99.7,96.3,0,0,1,18,8,10
CCS(=O)(=O)c1ccc(OC)c(Nc2nccc(-c3c(-c4cccc(NC(=O)c5c(F)cccc5F)c4)nn4ncccc34)n2)c1 [GSK326180],22,4,10,10,0,10,0,0,0,0
CCCCc1nn2ncccc2c1-c1ccnc(Nc2ccc(N3CCN(C)CC3)cc2)n1 [GW684941],21,95.8,98.8,96.8,67,89,16,35,51,96.7
COc1ccc(CNC(=O)NC2CCN(c3ccnc(Nc4ccc(F)cc4)n3)CC2)cc1 [GSK1379788],13,0,0,0,0,0,0,0,0,9
O=C(Nc1cccc(-c2nn3ccccc3c2-c2ccnc(Nc3cccc(C(F)(F)F)c3)n2)c1)c1c(F)cccc1F [GSK292658],0,11,0,21,0,0,0,0,0,0
COc1ccc(-c2coc3ccc(-c4nnc(SCc5ccc(OC)c(C(F)(F)F)c5)o4)cc23)cc1,2,13,0,24,7,28,0,0,26,21

SMILES,%Inh (AAK1) [%],%Inh (ABL1-nonphosphorylated) [%],%Inh (ABL1-phosphorylated) [%],%Inh (ABL2) [%],%Inh (ACVR1B) [%],%Inh (ACVR1) [%],%Inh (ACVR2A) [%],%Inh (ACVR2B) [%],%Inh (ACVRL1) [%],%Inh (ADCK3) [%]
COc1cc(Nc2nccc(-c3c(-c4cccc(NC(=O)c5c(F)cccc5F)c4)nn4ncccc34)n2)cc(OC)c1OC [GSK327238],13,92.9,24,80,14,0,0,0,0,0
O=C(Nc1cccc(-c2nn3ncccc3c2-c2ccnc(Nc3ccccc3)n2)c1)c1c(F)cccc1F [GSK198271],17,60,6,42,0,21,0,25,0,3
Cl.Cl.NCC(NCc1ccc(-c2ccnc3[nH]ccc23)s1)c1ccccc1 (stereo not shown) [GSK1321565],67,0,0,1,0,18,0,0,0,25
C[C@@H](Oc1cc(-n2cnc3cc(-c4ccnc(NCCS(C)(=O)=O)c4)ccc32)sc1C(N)=O)c1ccccc1Cl [GSK907232],73,0,0,30,0,10,0,3,0,25
FC(F)(F)c1ccc(/C=C/c2cncnc2Nc2ccc3[nH]c(Cc4ccccc4)nc3c2)cc1 [GW709199],15,35,19,4,0,0,24,37,0,18
O=C(NC1CCN(c2ccnc(Nc3ccc(F)cc3)n2)C1)c1cc2ccccc2s1 (stereo not shown) [GSK1379716],7,0,0,21,0,0,0,5,11,24
Cn1cc(-c2[nH]c3cc(NC(=O)[C@H](N)C4CCCCC4)cc4c3c2C=NNC4=O)cn1,99.5,95.7,97.5,30,3,58,81,44,0,0
COc1cc(Nc2nccc(-c3c(-c4cccc(NC(=O)c5c(F)cccc5F)c4)nn4ccccc34)n2)cc(OC)c1OC [GSK323521],44,52,0,33,19,0,7,15,25,10
Cl.c1ccc(-c2ccc3c(Nc4ccc5[nH]ncc5c4)ccnc3c2)nc1 [GW440137],18,63,73,28,1,71,57,94.6,19,3
CN(C)S(=O)(=O)c1cc(-c2ccc3nccc(-c4cccc(S(N)(=O)=O)c4)c3c2)cnc1N [GSK1669921],26,0,0,17,0,88,0,0,0,16
O=C(Nc1cccc(Oc2ccc3nc(NC(=O)C4CC4)cn3n2)c1)c1ccccc1C(F)(F)F,45,100,90,79,0,0,16,34,0,3
CC(=O)N1CCN(c2ccc(Nc3nccc(-c4sc(C(C)C)nc4-c4cccc(NS(=O)(=O)c5cccc(Cl)c5)c4)n3)cn2)CC1 [GSK1660437],0,95.8,35,83,70,61,29,72,44,73
COc1cc(Nc2ncc3c(C)nc(-c4cc5ccccc5[nH]4)n3n2)cc(OC)c1OC [GW869516],0,32,24,21,8,0,9,24,0,22
Cl.NC(=O)c1cccc(Nc2nccc(Nc3ccc(Oc4c(Cl)cccc4Cl)c(Cl)c3)n2)c1 [GW659009],15,67,0,85,100,0,0,0,7,0
COc1cccc(C2=C(Nc3ccc(Cl)c(C(=O)O)c3)C(=O)NC2=O)c1 [SB-390769],9,11,100,16,0,15,100,5,0,0

# From PMC5540273 (PLoS ONE, 2017)
